GIRK2 act = Activates human GIRK2-containing potassium channels | HEK293 GIRK2/NPY4 cells, thallium flux fluorescence | activation (% efficacy), % for hits at 37.5 µM | 34,000 tested, under 10 active;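 active means primary screen hit, no activity in plain HEK293 cells, and in GIRK2-only cells above 5% efficacy rising with concentration; inactive means the rest, including fluorescent compounds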;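 further: efficacy is normalized control-subtracted fluorescence 15 s after thallium addition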
GluA2 TARP mod = modulators of AMPA receptor GluA2-stargazin complexes; HEK293 GluA2+stargazin, membrane potential dye (FDSS), glutamate EC50; hits were called plate by plate, in both directions; 40,000 compounds, 3.5% hits; calls only at 30 µM; O88602+P19491;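 active means any of four per-well response measures lying three or more SD from its plate-wide compound average, in either direction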
The depositor's hits bear a star; i = inactive; / = not tested or not shown; + = active, no number. The full list was thinned out, with hits kept by preference.

SMILES	GIRK2 act	GluA2 TARP mod
CSCCn1c(=NC(=O)C2=COCCO2)sc2cc(C)c(C)cc21	i	i
COc1cc(S(=O)(=O)NCCNc2cc(-n3cccn3)ncn2)c(C)cc1C	i	i
O=C(Cn1cnc(-c2cccs2)cc1=O)NCC(F)(F)F	i	+
COc1nn(C)cc1C(=O)NCC(=O)Nc1ccc(F)c(C(F)(F)F)c1	i	+
O=S(=O)(Oc1c(Cl)cc(Cl)c2cccnc12)N1CCCCC1	/	+
COc1ccc(S(=O)(=O)NCc2ccccc2)cc1N(C)S(C)(=O)=O	/	i
CCCc1c(C(=O)NCc2ccccc2OC)nnn1-c1ccccc1	i	i
CCOC(=O)c1c(SCC(=O)NCCc2ccccc2)nc(=O)[nH]c1C	i	i
O=C(c1csc(Nc2ccc(OC(F)F)cc2)n1)N1CCCC1	i	+
Cn1c(=O)c2cc(C(=O)NCc3ccccc3)sc2n(C)c1=O	i	i
O=C(NNC(=O)c1ccc(=O)n(Cc2ccccc2)c1)c1ccc(Cl)cc1	i	i
O=C(NC1CC(=O)N(c2ccccc2)C1)c1ccccc1C(F)(F)F (stereo unspecified)	/	i
COc1cn(CC(=O)NC2CCCC2)c(CSc2ccc(C)cc2)cc1=O	i	i
O=C(CSc1nc(=O)n(CCO)c2c1CCCC2)N1CCc2ccccc21	i	i
O=c1ccc(-c2ccncc2)nn1CCNS(=O)(=O)c1ccc(F)cc1F	i	/
O=C(NC1(c2nc(-c3cnccn3)no2)CCCCC1)C1COc2ccccc2O1 (stereo unspecified)	i	i
Cc1cccc(-n2nc3c(c2NC(=O)C(=O)NCCC2=CCCCC2)CS(=O)(=O)C3)c1	i	i
C=CCn1c(SCC(=O)NCc2ccco2)nc2scc(-c3ccccc3Cl)c2c1=O	i	+
CC(C)(C)N1CC(c2nc3ccccc3n2Cc2c(F)cccc2Cl)CC1=O (stereo unspecified)	/	+
COc1ccc(S(=O)(=O)N2CCCc3cc(NS(=O)(=O)c4cccc(C)c4)ccc32)cc1	/	+
COc1ccc2nc(N(CCN3CCOCC3)C(=O)c3ccc([N+](=O)[O-])cc3)sc2c1	/	i
CCOc1ccc2nc(N(Cc3ccncc3)C(=O)/C=C/c3cccc([N+](=O)[O-])c3)sc2c1	i	i
CCOC(=O)N1CCC(NC(=O)C2CCN(c3cc(Sc4cc(C)ccc4C)ncn3)CC2)CC1	i	+
COc1ccc(-c2nc(COC(=O)c3nnn(-c4ccc(OC)c(Cl)c4)c3C)c(C)o2)cc1	i	i
COc1ccc(CC(=O)Nc2ccc(CC(=O)N3CCCC3)cc2)cc1	i	i
SMILES	GIRK2 act	GluA2 TARP mod
CCOc1ccc2ccccc2c1C(=O)NCC(O)(c1ccco1)C1CC1 (stereo unspecified)	i	+
Cc1ccc(C)c(N2CCN(c3ccc(S(=O)(=O)c4ccccc4)nn3)CC2)c1	i	+
COc1ccc(/C=C2\Oc3cc(OC(=O)c4ccco4)ccc3C2=O)cc1OC	/	i
COC(=O)c1ccc2c(=O)n(CC(=O)NCC3CCCO3)c(=S)[nH]c2c1 (stereo unspecified)	i	i
O=C1CC(NC(=O)Cc2ccc(Cl)cc2)CN1 (stereo unspecified)	i	/
O=C(CC(c1ccccc1)c1ccccc1)NCCCn1nc(-c2ccncc2)ccc1=O	i	/
Cn1nc(-c2ccc(NC(=O)c3cccs3)cc2)ccc1=O	i	i
CCOc1ccc(-c2nc(Cn3nnc(C(=O)Nc4ccc(C)c(F)c4)c3C)c(C)o2)cc1	i	i
O=C(Cc1c[nH]c2ccccc12)N1CCN(c2ccc(N3CCCC3)nn2)CC1	i	+
CCCOc1ccc(N2CCN(C(=O)/C=C/c3ccc4c(c3)OCO4)CC2)nn1	i	i
CCn1c(SCc2nc(-c3ccc(OC)c(OC)c3)no2)nc2ccccc2c1=O	/	+
Cc1nc(Sc2nc(C)nc3sc4c(c23)CCC4)c2c3c(sc2n1)CCC3	/	i
O=C(c1ccc(S(=O)(=O)N2CCOCC2)cc1)N(C(=O)N1CCCCC1)c1cccc(Cl)c1	i	+
CCCC(=O)Nc1ccc(S(=O)(=O)N2CCN(c3ccc4nnc(C)n4n3)CC2)cc1	i	+
O=C(c1ccccc1)N1CCCc2cc(NC(=O)C3(c4ccccc4)CCOCC3)ccc21	i	i
O=C(NCC1CCN(c2ncccn2)CC1)c1c(F)cccc1F	i	i
COc1ccc(-c2nnc(NC(=O)c3cccc(S(=O)(=O)C(C)C)c3)o2)c(OC)c1	i	+
O=C(NCC(O)(c1ccccc1)C(F)(F)F)C1c2ccccc2Oc2ccccc21 (stereo unspecified)	i	+
CCOc1cn(-c2ccc(F)cc2)nc1C(=O)N1CC(C)CC(C)C1 (stereo unspecified)	i	+
COCC(C)(O)CNC(=O)c1cn(C)nc1OC (stereo unspecified)	i	+
COc1nn(C)cc1C(=O)N1CCC(c2nnc(-c3ccc(F)cc3)o2)CC1	i	i
COc1cccc(N2CC(C(=O)Nc3ccc4c(c3)N(C(=O)c3cccs3)CC4)CC2=O)c1 (stereo unspecified)	i	i
O=C(NCCc1csc(-c2cccc(F)c2)n1)Nc1cccs1	i	i
Cc1cc(NC(=O)CC2CCCCC2)n(-c2nc3c(cnn3-c3ccc(C)c(C)c3)c(=O)[nH]2)n1	i	i
O=C(NCCc1cccs1)c1nnn(-c2ccccc2Cl)c1-c1ccncc1	i	+
SMILES	GIRK2 act	GluA2 TARP mod
CCOc1ccccc1S(=O)(=O)N1CC(c2nc(-c3ccsc3)no2)C1	i	/
COc1cccc(CNC(=O)Cn2nc(C(=O)Nc3ccc(C)cc3)ccc2=O)c1	i	i
COCCn1c(=NC(=O)c2cc(C)no2)sc2cc(OC)ccc21	i	i
O=[N+]([O-])c1cc(/C=C/c2ccc3cccc(O)c3n2)ccc1O	/	+
CCNC(=O)CSc1nc(-c2ccccc2)c(NC(=O)C(C)(C)Oc2ccc(Cl)cc2)s1	i	+
COc1cc(N2CCN(C(=O)Nc3cccc(C)c3C)CC2)nc(OC)n1	i	i
CC1CCCCN1C(=O)CSc1nc(-c2ccccc2)[nH]c1S(=O)(=O)c1ccccc1 (stereo unspecified)	i	+
CC(=O)Cn1c(=O)c2c(nc3n(-c4ccc(F)cc4)c(-c4ccccc4)cn23)n(C)c1=O	/	i
Cc1nnc(NC(=O)Cc2csc(Nc3ccccc3)n2)s1	i	+
CN(C)c1ccc(NC(=O)CN2CCN(c3ccccn3)CC2)cc1	/	i
COc1ccc(-c2ccc(N3CCC(C(=O)N4CCN(C)CC4)CC3)nn2)cc1	i	i
O=S(=O)(Cc1ccccc1)N1CCC(c2cccs2)CC1	i	i
Cc1ccc(Cn2cc(C(=O)Nc3c(C)cccc3C)ccc2=O)cc1	i	i
Cc1cc(CN2CCC(CNS(=O)(=O)c3cccc4ccccc34)CC2)c(C)o1	i	/
CCOc1ccc(C(=O)N2CCN(c3ncnc4c3nnn4C)CC2)cc1OCC	i	i
COc1cc(NCCNC(=O)C(C)C)nc(OC)n1	i	i
Cc1ccc(-c2noc(Cn3ccn4nc(-c5ccc(F)cc5)cc4c3=O)n2)cc1	i	i
COc1ccc(N(Cc2cccc(Cl)c2)S(=O)(=O)c2ccc3nncn3c2)cc1	i	i
COc1ccc(C(=O)Nc2nc3sc(C)c(C)c3c(=O)s2)cc1OC	/	i

Compound activity: PubChem, several laboratories
